Assay outcomes deposited in PubChem BioAssay by several laboratories.
BoNT A protease – blocks Botulinum neurotoxin A light chain protease; 360,000 compounds, 0.17% hits; multiplex microsphere protease substrate cleavage, flow cytometry; inhibition, % at 10 µM; AID 588499; note: plate controls were buffer without enzyme for full effect and enzyme alone for no effect
BoNT F protease – BoNT F light chain protease inhibition. Multiplex microsphere protease cleavage assay, flow cytometry. inhibition, % at 10 µM. 360,000 compounds, 0.22% hits. AID 588497; in the data active = inhibition above about 35%, passing the limit was not always enough; inconclusive = no clear call, values can overlap the other calls; note: plate controls were buffer without enzyme for full effect and enzyme alone for no effect
MazEF act – MazEF (E. coli) toxin RNase activation; FAM/BHQ RNA-DNA oligo cleavage fluorescence, 5 h; activation, % at 20 µM; 350,000 compounds, 0.32% hits; in the data active = activation above about 50%
Autofluor counter – compound fluorescence in toxin protease inhibitor counterscreen; compound autofluorescence counterscreen, microsphere flow cytometry; stronger effect = higher value; fluorescence intensity (concentration not given with the values); 360,000 compounds, 3.1% hits; AID 624483; in the data active = fluorescence intensity above about 16000; inconclusive = no clear call, values can overlap the other calls
Anthrax LF inh2 – blocks Bacillus anthracis lethal factor protease; P15917; multiplex microsphere protease cleavage assay, LF; inhibition, % at 10 µM; 360,000 compounds, 0.12% hits; note: plate controls were buffer without enzyme for full effect and enzyme alone for no effect
Target sequence (P15917 whole entry, looked up): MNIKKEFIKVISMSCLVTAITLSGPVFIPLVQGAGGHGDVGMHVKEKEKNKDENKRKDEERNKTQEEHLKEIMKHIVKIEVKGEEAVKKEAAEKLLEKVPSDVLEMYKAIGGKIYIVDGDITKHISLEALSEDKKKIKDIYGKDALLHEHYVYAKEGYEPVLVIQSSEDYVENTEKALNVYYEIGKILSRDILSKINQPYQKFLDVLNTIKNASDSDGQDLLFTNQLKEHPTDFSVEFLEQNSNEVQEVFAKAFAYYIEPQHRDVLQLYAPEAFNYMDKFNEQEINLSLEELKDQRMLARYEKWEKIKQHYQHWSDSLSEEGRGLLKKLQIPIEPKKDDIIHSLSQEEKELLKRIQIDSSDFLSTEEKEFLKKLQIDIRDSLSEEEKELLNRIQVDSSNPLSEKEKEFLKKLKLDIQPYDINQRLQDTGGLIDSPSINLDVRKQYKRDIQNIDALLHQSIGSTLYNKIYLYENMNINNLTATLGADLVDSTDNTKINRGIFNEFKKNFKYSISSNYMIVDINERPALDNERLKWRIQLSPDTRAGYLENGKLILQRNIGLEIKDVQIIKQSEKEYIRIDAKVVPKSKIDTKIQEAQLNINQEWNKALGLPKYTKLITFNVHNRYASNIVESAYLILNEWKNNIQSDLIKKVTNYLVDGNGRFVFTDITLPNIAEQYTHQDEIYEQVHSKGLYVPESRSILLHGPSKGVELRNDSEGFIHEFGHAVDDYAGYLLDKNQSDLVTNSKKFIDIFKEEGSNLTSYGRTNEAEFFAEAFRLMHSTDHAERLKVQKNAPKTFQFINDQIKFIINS
Active calls of the source: *; ? = inconclusive; . = no result shown. Hits are enriched below; roughly 3.6% of the tested compounds scored in any of these assays. Cut-off read from the data, not from the text of the source, unless noted: active = inhibition above about 30%; inconclusive = no clear call, values can overlap the other calls; inactive = below that.

SMILES | BoNT A protease | BoNT F protease | MazEF act | Autofluor counter | Anthrax LF inh2
COc1cc(-c2noc(CCCC(=O)NC3CCCCC3)n2)cc(OC)c1OC | ? | -3 | -2 | 17180* | -2
O=C(CSc1nnc2c(Cl)cc(C(F)(F)F)cn12)Nc1ccc2c(c1)OCO2 | ? | 2 | -12 | 20358* | -4
Cc1ccc(-n2[nH]c(C)c(C=Nc3ccc4[nH]c(=O)[nH]c4c3)c2=O)cc1C | -1 | -2 | 63* | 2075 | -4
CCN1CCc2nc(NC(=O)c3ccccc3)sc2C1 | 10 | -2 | -58 | 18645* | 15
O=C(c1sc2ccccc2c1Cl)N(Cc1ccccc1Cl)C1CCS(=O)(=O)C1 (centres undefined) | 0 | 2 | -5 | 22430* | 0
CCCCCCc1ccc(N2C[C@H](Cc3ccccc3)[C@@H](CC(=O)Nc3ccccc3)C2=O)cc1 | 1 | 4 | 6 | 2768 | -1
CCC(C)[C@H](NC(=O)NC1CCN(Cc2ccccc2)CC1)C(=O)OC (some centres undefined) | 2 | 3 | -6 | 22325* | 2
COc1cc(CN2C(=O)C(C)ON=C2c2cccs2)cc(OC)c1 (centres undefined) | 0 | -1 | . | 5040 | 4
Cc1ccc2oc(-c3cccc(NC(=O)c4ccc(Br)o4)c3C)nc2c1 | -1 | -7 | 5 | 3347 | -1
Cc1ccc(C(=O)CN(C(=O)c2ccc(Cl)c(Cl)c2)N2C(=O)C3CCCCC3C2=O)cc1C (centres undefined) | ? | -3 | 2 | 20975* | 0
Cc1nn(C(C)C(=O)NC2CCCCCC2)c(=O)c2nn(-c3ccccc3)c(C)c12 (centres undefined) | -1 | 11 | 6 | 6109 | -3
CCCCNc1c(-c2cccnc2)nc2nc(C)cc(C)n12 | 1 | 7 | . | 5673 | -6
COCCCn1c(SCC(=O)NC2CCCC2)nnc1-c1ccco1 | -3 | -3 | -9 | 20908* | -1
CCCCc1nnc(SCCSc2nnc(CCCC)n2N)n1N | 0 | -1 | 5 | 23554* | -1
CCOc1ncccc1C(=O)OCC(=O)c1cc(OC)c(OC)c(OC)c1 | -2 | -7 | 6 | 4885 | 2
COC(=O)[C@H](Cc1ccccc1)NC(=O)N1CCN(Cc2ccccc2)CC1 | 0 | -2 | 1 | 23718* | 1
Nc1c(NCCCN2CCOCC2)c2ccccc2oc1=O | -4 | -5 | 4 | 21802* | 2
CCOC(=O)c1c(C)[nH]c(C(=O)CN2C(=O)NC(C)(c3ccc4ccccc4c3)C2=O)c1C (centres undefined) | -2 | -2 | -6 | 20042* | -3
COc1ccccc1C(=O)COC(=O)C1CCN(S(=O)(=O)c2ccccc2)CC1 | 0 | -9 | 1 | 2970 | -2
CC1([N+](=O)[O-])COP(=O)(Nc2ccc(Cl)cc2)OC1 (centres undefined) | 1 | 0 | 2 | 3550 | -2
Cc1ccc(C)c(S(=O)(=O)NCC(=O)Nc2sc3c(c2C(N)=O)CCC(C)C3)c1 (centres undefined) | 0 | 6 | 56* | 2585 | 0
COc1cccc(-c2cc(C(=O)Nc3cc(C)n(Cc4ccc(Cl)cc4)n3)no2)c1 | 0 | -5 | 51* | 11138 | -1
CCc1ccc(C(O)c2ncc(-c3cccc(C(F)(F)F)c3)[nH]2)cc1 (centres undefined) | -1 | -7 | . | 3805 | -1
O=C(CC(C(=O)N1CCc2ccccc21)n1ccnc1)NCc1ccccc1 (centres undefined) | 10 | 9 | -15 | 18019* | -5
CC#CCCCC(=O)Nc1cccc(C(=O)O)c1 | 6 | 7 | -2 | 19921* | -4
SMILES | BoNT A protease | BoNT F protease | MazEF act | Autofluor counter | Anthrax LF inh2
CCc1ccc(C(=O)CSc2n[nH]c(C)n2)cc1 | -1 | -2 | -7 | 21979* | -3
C#CCOCCOCCOCCNc1nc(N2CCN(C(=O)C([C@@H](C)O)n3cc([C@@H](N)CCCCN)nn3)CC2)nc(N2CCN(C(=O)C([C@@H](C)O)n3cc([C@@H](N)CCCCN)nn3)CC2)n1 (some centres undefined) | 0 | -2 | 7 | 3463 | -1
CC(=O)c1ccc(-n2c(C)ccc2-c2ccccc2)cc1 | 1 | -2 | -5 | 23002* | -6
CC(C)(C)c1ccc(C(=O)N2CCC2(C)C(=O)NS(=O)(=O)c2ccccc2Cl)cc1 (centres undefined) | 0 | 0 | . | 3990 | -4
Nc1cc(N)nc(SCC(=O)N2CCCCC2)n1 | -1 | -3 | 6 | 6934 | 8
COc1ccc(CC2=CC(=O)c3ccccc3C2=O)cc1 | 1 | -1 | 4 | 3056 | -11
Cc1ccc(SCCC(=O)Nc2nccs2)cc1 | 0 | -15 | 12 | 5651 | -7
CC(C)N1C(=O)CCC1C(=O)NCCc1ccccc1 (centres undefined) | -1 | 0 | 6 | 23958* | 1
CCn1cc(C(=O)NCc2ccc3c(c2)OCO3)c(=O)c2cc(S(=O)(=O)N3CCOCC3)ccc21 | ? | -10 | 2 | 21213* | 0
COc1ccc(Cl)cc1NC(=O)CN(C)C(=O)CCC(=O)c1cc(C)sc1C | . | . | -7 | . | .
CCCCC(=O)NCCc1ccc(S(N)(=O)=O)cc1 | -1 | -2 | 10 | 16934* | -2
Cc1ccsc1C(=O)NC(C)c1ccc2c(c1)OCO2 (centres undefined) | 0 | -3 | 12 | 22863* | -1
CCOCCn1c(CC)nc2ccccc21 | -4 | -10 | 4 | 3807 | -2
CCn1c(NC(=O)c2ccco2)c(-c2ccccc2Cl)c(=O)c2ccccc21 | 1 | 5 | 7 | 23199* | 3
Cc1sc2nc(SCC(=O)NCCO)n(C)c(=O)c2c1C | ? | 0 | -3 | 21991* | -10
CCOC(=O)c1sc(=S)n(-c2ccccc2OC)c1N | 0 | -7 | 5 | 2343 | -1
O=C(COc1ccc2ccccc2c1Br)Nc1ncn[nH]1 | 4 | 4 | 0 | 21352* | -6
Cc1ccc(S(=O)(=O)N(C)C)cc1NC(=O)COC(=O)c1ccc2c(=O)n3c(nc2c1)CCC3 | . | . | 4 | . | .
CCOC(=O)c1sc(=S)n(-c2ccc(Cl)cc2)c1SC | 0 | -1 | -13 | 21737* | -2
Cc1cc(C)nc(/N=C(\N)Nc2ccccc2-c2ccccc2)n1 | 2 | -4 | 15 | 4834 | 1
COCCSc1ccccc1C(=O)NCc1ccc(S(N)(=O)=O)cc1 | ? | 2 | 3 | 23008* | 0
Cc1ccc(-c2noc(CN(C(=O)c3cccc(Br)c3)C(C)C)n2)cc1 | 0 | 3 | 6 | 5996 | -4
Cc1c(NC(=O)CSc2ccc3ccccc3n2)c(=O)n(-c2ccccc2)n1C | 0 | 2 | 3 | 4001 | -3
CCCN1CCN(CC(O)COC(c2ccc(OC)cc2)c2ccc(OC)cc2)CC1 (centres undefined) | 1 | ? | 15 | 3869 | -9
O=[N+]([O-])c1ccc2[nH]c(O)c(N=Nc3ccc(F)cc3)c2c1 | 0 | 14 | 316* | 3885 | -13
CCC(C)Sc1cc(-c2nc3cc(C)ccn3c2NC2CCCCC2)ccc1OC (centres undefined) | -4 | 2 | -47 | 23753* | -12
CC1(C)Cc2nc3sc4c(=O)n(CC(=O)NCc5ccccc5)cnc4c3cc2CO1 | -1 | -3 | 2 | 16709* | 0
CC(C)n1c(/N=C/c2ccccc2O)nc2ccccc21 | 2 | 12 | 0 | 3312 | 0
CCSC1=C(C#N)C(c2cccs2)C(C(=O)OC)=C(C)N1 (centres undefined) | ? | 4 | 2 | 22477* | 0
